Values joined by “and” are separate entries in the source; they are usually repeats but may differ in a detail not shown here. Equal values may be shown once. In all, about 420,000 compounds went through this assay and about 64,000 (15%) were called active. Roughly 27% stayed inconclusive and do not appear here. The call rests on the fitted dose curve; in most records, active means well fitted inhibition curve with a large enough effect; inconclusive means small, poorly fitted or top-dose-only effect; inactive means flat fitted curve, though single readings scatter. These entries were drawn from the full list. Where a call stands in place of a potency, no number is given.
Potency means the concentration at half of the fitted maximal effect.

The nature of the assay: qHTS for Inhibitors of human tyrosyl-DNA phosphodiesterase 1 (TDP1): qHTS in cells in absence of CPT. Further: nearly all actives have a fitted effect of over 55% in size. Particulars: DT40 Tdp1-/- hTDP1 cells, no CPT, ATP luminescence, 48 h; activity change, negative = growth inhibition: at 46.2 µM (top of the series). A digest of the protocol: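 Chicken DT40 Tdp1-/- cells complemented with human TDP1, screened without camptothecin (DMSO vehicle only), 400 cells/well. Compounds pin-transferred, cells incubated at 37 °C for at least 48 hr. Growth read as ATP-dependent luminescence (CellTiter-Glo, 30 min at RT).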
(In qHTS, concentration-response curves come from the screen itself.)
Turning to `CCOc1ccc(NC(=O)CN(C)C(=O)c2cccc(S(=O)(=O)N3CCCC3)c2)cc1OCC`, the Potency result is “inactive”.
In the case of `O=C(OCCN=C1NS(=O)(=O)c2ccccc21)c1cccc([N+](=O)[O-])c1` it was “inactive”; in that of `Cc1ccc(N(C(=O)Cc2cccs2)C2C=CS(=O)(=O)C2)cc1Cl` (stereo not drawn), “inactive”.
As to `CC1(C(=O)Nc2ccccc2Br)CCN1C(=O)CC1CC1` (stereo not drawn), the Potency result is “inactive”.
The same measure for `CCOCCOC(=O)C1=C(C)NC(=O)NC1c1ccc2c(c1)OCO2` (stereo not drawn): “inactive”; for `O=C(Nc1ccc(NC(=O)c2cccs2)cn1)c1ccco1`: “inactive”; for `Cc1ccc(Cc2cnc(N)s2)o1`: “inactive”.
In the case of `Cc1nnc(NC(=O)CSc2nccn2-c2cccc(C)c2C)s1` it was 3.26 µM (active); in that of `CN(Cc1ccccn1)Cc1nc(-c2ccc(Cl)cc2)no1`, “inactive”.
In the case of `O=C(Cc1ccc([N+](=O)[O-])cc1)NCCc1ccc2c(c1)OCO2` it was “inactive”; in that of `CC(=O)Oc1ccccc1C1=NN(C(C)=O)C(c2ccccc2)C1` (stereo not drawn), “inactive”.
Take `COC1[C@H](OC(N)=O)C(O)[C@H](Oc2ccc3c(O)c(NC(=O)c4ccc(O)c(CC=C(C)C)c4)c(=O)oc3c2C)OC1(C)C` (stereo partly drawn): the Potency entry is “inactive”.
The same measure for `CCN(CC)CCCNC(=O)CCc1ccccc1`: “inactive”; for `Cc1cccc(C(=O)O)c1[N+](=O)[O-]`: “inactive”.
In the case of `C/C(CC(=O)NCc1ccc(Cl)cc1)=N\NC(=O)COc1ccc(C)cc1Br` it was 3.26 µM (active).
Consider `COc1ccc(NC(=O)CCC(=O)Nc2nnc(C3CCCCC3)s2)cc1`, for which the Potency result is “inactive”.
In the case of `COc1c(Cl)cc(C(=O)Nc2ccc(Cl)cn2)cc1Cl` it was “inactive”; in that of `O=C(CCc1ccccc1)NNC(=O)COc1ccc(Cl)cc1`, “inactive”.
The same measure for `CC(NC(=O)CN(C)S(=O)(=O)c1ccc(F)cc1)C1CC2CCC1C2` (stereo not drawn): “inactive”; for `CCCCCCn1cc(C(=O)O)c(=O)c2cc(F)c(N3CCCCC3)cc21`: “inactive”.
In the case of `CCCc1nc(N2CCN(C)CC2)c2sc(=S)n(-c3ccccc3)c2n1` it was 16.4 µM (active).
Turning to `Cc1ccc(S(=O)(=O)N(CC(=O)NCc2ccco2)c2ccccc2C)cc1`, the Potency entry was “inactive”.
The same measure for `CN(C)c1ccc(NC(=O)CSc2n[nH]c(-c3ccco3)n2)cc1`: “inactive”.
`CC(C)(C)C(=O)Cn1c(NCCO)nc2ccccc21`: the Potency result is “inactive”.
The same measure for `CCOc1ccc(CNCCSc2nnnn2C)cc1`: “inactive”; for `COc1ccccc1NC1=NC(c2ccc(Cl)cc2)N=C(N)N1` (stereo not drawn): 5.8 µM (active); for `Cc1ccc(-n2c(=O)c(C#N)cc3c(=O)n4ccccc4nc32)cc1C`: 23.1 µM (active).
Turning to `C/C(N)=C(/C#N)C(=O)COC(=O)CNS(=O)(=O)c1ccc(C)cc1`, the Potency result is “inactive”.
In the case of `CC1CCN(C(=O)c2ccc3c(=O)n4c(nc3c2)CCCCC4)CC1` it was “inactive”; in that of `O=C(NNC(=O)c1ccc(Cl)nc1)c1ccc(Br)cc1`, “inactive”; in that of `COC(=O)CSc1nc(C2CC2)nc2ccccc12`, “inactive”.
In the case of `O=C(CN1CCN(CC(=O)Nc2ccc3c(c2)OCO3)CC1)Nc1ccc(F)cc1` it was “inactive”; in that of `OCC[C@H]1C[C@H](O)[C@@H](O)[C@]2(Cc3ccccc3CO2)O1`, “inactive”; in that of `COc1cc(/C=N\NC(=O)C2C(=O)NCC2c2ccccc2)cc(OC)c1O` (stereo not drawn), “inactive”.
In the case of `COCCNC(=O)CCCN1C(=O)c2ccccc2Sc2ncccc21` it was “inactive”; in that of `CC1CN(c2nc(Nc3ccccc3)nc(N)c2[N+](=O)[O-])CC(C)O1` (stereo not drawn), 14.6 µM (active).
Regarding `CC(OC(=O)c1cccc(S(=O)(=O)N2CCOCC2)c1)C(=O)NCC1CCCCC1` (stereo not drawn), the Potency entry was “inactive”.
For `COc1ccc(CNC(=O)c2nnn(CC(=O)Nc3cc(C)cc(C)c3)c2N)cc1`, the Potency result was “inactive”.
The same measure for `Cc1cc(C)n(CC(=O)Nc2ccc([N+](=O)[O-])cc2)n1`: “inactive”; for `CCOc1ccc2[nH]c(=O)c(CN(CCCO)S(=O)(=O)c3ccc(F)cc3)cc2c1`: 16.4 µM (active).
The same measure for `CC1(C)CC(=O)C(C=NCc2cccnc2)=C(O)C1`: “inactive”; for `CC(C)(C)OC(=O)N1CCC(C(=O)NNC(=O)c2ccc(Cl)cc2Cl)CC1`: “inactive”.
The same measure for `Cc1ccc(Cl)cc1NC(=O)Cc1ccc(-n2c(C)nc3cccnc32)cc1`: 23.1 µM (active).
Take `COc1ccc(OCCCC(=O)NCCc2ccccc2)cc1`: the Potency entry was “inactive”.
Regarding `Cc1cc(C(F)(F)F)n2ncc(-c3ccccc3)c2n1`, the Potency result was “inactive”.
In the case of `CCOC(=O)[C@H]1[C@H]2COc3ccc(OC)cc3[C@@H]2N2C(=O)c3ccc(F)cc3NC(=O)[C@@]12C` it was “inactive”; in that of `OC(CNCc1ccc2c(c1)OCO2)COc1ccccc1` (stereo not drawn), “inactive”.
On to `CCC(=O)Nc1ccc2nc(C)n(Cc3ccccc3Cl)c(=O)c2c1`, for which the Potency result is “inactive”.
The same measure for `COCCn1nnnc1CN1CCC(NC(=O)Nc2cccc(OC)c2)CC1`: “inactive”; for `COc1ccc(-c2cc(C(=O)NC(C(=O)O)C(C)C)c(C)o2)cc1OC` (stereo not drawn): “inactive”; for `Cc1cccc(NC(=O)CSCC(=O)Nc2nnc(C3CC3)s2)c1`: “inactive”.
In the case of `COc1ccc(CCNC(=O)CN(C)S(=O)(=O)c2ccc3nc(C)sc3c2)cc1OC` it was “inactive”; in that of `O=C(COC(=O)Cc1ccc(Br)cc1)Nc1ccc(N2CCOCC2)cc1`, “inactive”.
Regarding `O=S(=O)(c1ccc(-c2ccno2)s1)N1CCCCC1`, the Potency entry is “inactive”.
The same measure for `Cc1cccc(NC(=O)c2ccccc2NC(=O)C(C)(C)C)n1`: “inactive”; for `Cc1ccsc1/C=N/NC(=O)Cc1cc(=O)[nH][nH]1`: “inactive”; for `Cn1c(=O)n(CCc2ccccc2)c(=O)c2c1nc1n2CCCN1c1ccccc1`: “inactive”.
For the compound `O=C(O)c1ccc(NC(=O)c2cn(-c3ccccc3)nc2-c2ccc(Cl)cc2)cc1`, the Potency was 16.4 µM (active).
In the case of `O=C(N/N=C/c1ccc([N+](=O)[O-])o1)c1cn(-c2ccccc2)nc1-c1ccc(F)cc1`, the Potency is 5.8 µM (active).
`Cn1ccnc1SCC(=O)Nc1ccc2c(c1)OCCO2`: the Potency result was “inactive”.
In the case of `Cc1nn(-c2ccccc2)c(C)c1/C=N/NC(=O)CSc1nc2ccccc2c(=O)n1-c1ccccc1` it was 18.4 µM (active); in that of `CCC(C)(C)NC(=O)C(c1ccc(O)cc1)N(Cc1ccco1)C(=O)CCC(=O)Nc1ccccn1` (stereo not drawn), “inactive”; in that of `C=C(C)Cn1c(N2CCN(CC)CC2)nc2c1c(=O)[nH]c(=O)n2C`, “inactive”.
The same measure for `Cc1cc2c(cc1C)[n+](C)cn2CC(O)COCC1CC=CCC1` (stereo not drawn): 1.84 µM (active).
The same measure for `Cc1cccc(NC(=O)CCn2c(=O)oc3ccccc32)c1`: “inactive”; for `O=C(Nc1ccccc1C(=O)N1CCCCC1)c1ccco1`: “inactive”; for `CCOc1ccc(/C(O)=C2\C(=O)C(=O)N(c3ccc(OC)cc3)C2c2ccccc2[N+](=O)[O-])cc1` (stereo not drawn): “inactive”.
In the case of `COc1ccc(C2=NOC(C(=O)NCc3ccco3)C2)cc1OC` (stereo not drawn), the Potency is 2.59 µM (active).
Consider `CCCS(=O)(=O)N1CCCC(C(=O)NCCN2CCCCC2C)C1` (stereo not drawn), for which the Potency result was “inactive”.
For the compound `CCOc1ccc(C(CC(=O)O)NC(=O)C23CC4CC(CC(C4)C2)C3)cc1OC` (stereo not drawn), the Potency entry is “inactive”.
As to `Cc1cccc(C(=O)NNC(=O)CSc2nnc(C(C)C)n2C)c1`, the Potency entry was “inactive”.
The same measure for `CC(=O)Nc1ccc(C(=O)CSc2nnc(Cc3ccccc3)o2)cc1`: “inactive”; for `COc1ccc(N2C(=O)NC(NS(=O)(=O)c3ccc(Cl)cc3)(C(F)(F)F)C2=O)cc1` (stereo not drawn): “inactive”; for `Nc1ccc(C(=O)Nc2ccccc2N)cc1`: 2.37 µM (active) and 3.26 µM (active).
In the case of `O=C(NCc1ccccc1Cl)C(=O)NCC1CCCN1S(=O)(=O)c1cccs1` (stereo not drawn) it was “inactive”; in that of `O=C(Oc1cc(OC(=O)c2ccccc2)c2c(c1)OC(c1ccc(OC(=O)c3ccccc3)c(OC(=O)c3ccccc3)c1)[C@@H](OC(=O)c1ccccc1)C2)c1ccccc1` (stereo partly drawn), “inactive”.
For `COC(=O)C1(CCSC)NC(c2ccc(OC)cc2OC)C2C(=O)N(c3cccc(C(C)=O)c3)C(=O)C21` (stereo not drawn), the Potency result was “inactive”.
In the case of `O=C1O/C(=C\c2ccc(O)cc2)C(O)=C1c1ccc(O)cc1` it was “inactive”; in that of `Cn1cc(-c2ccccc2)cc(C#N)c1=O`, “inactive”; in that of `CS(=O)(=O)N(Cc1ccccc1)c1ccc(C(=O)NN=C2CCCCCC2)cc1`, “inactive”.
The same measure for `Cc1csc(NC(=O)CSc2nnc(-c3cccnc3)o2)n1`: “inactive”; for `CC(C)c1cc(NCc2ccccn2)n2c(nc3ccccc32)c1C#N`: 11.6 µM (active).
In the case of `CCN(Cc1ccccc1)C(=O)CCS(=O)(=O)c1ccc2c(c1)oc(=O)n2C` it was “inactive”; in that of `O=C(NCc1ccco1)c1ccc(CS(=O)(=O)Cc2ccc(F)cc2)o1`, “inactive”.
On to `CC(Sc1nncn1C)C(=O)Nc1ccccc1-c1ccccc1` (stereo not drawn), for which the Potency result is “inactive”.
In the case of `CC1(C)Oc2ccc3ccc(=O)oc3c2/C(=N/O)C1=O` it was “inactive”; in that of `Cc1cc(C)n2nc(C(=O)NC(C)(C)C)nc2n1`, “inactive”.
Consider `Cn1nccc1NS(=O)(=O)c1ccc(F)cc1`, for which the Potency result was “inactive”.
In the case of `CC1=C(C(=O)N(C)C)C(c2ccccc2OC(F)F)NC(=O)N1` (stereo not drawn) it was “inactive”; in that of `Cc1cc(/C=C2/NC(=O)NC2=O)c(C)n1-c1cccnc1`, “inactive”.
For the compound `Cc1ccc(CC(=O)Nc2cccc(C#N)c2)cc1`, the Potency result was “inactive”.
The same measure for `COc1ccccc1NC(=O)N(O)C1(C#N)CCCCC1`: “inactive”; for `COC(=O)c1ccc(NCc2cc(O)ccc2O)cc1`: 4.61 µM (active).
In the case of `Cc1c(CN2CCCCC2)c(O)n(CCO)c(=O)c1C#N` it was “inactive”; in that of `O=C(NCCCO)C(=O)Nc1c2c(nn1-c1ccc(F)cc1)CSC2`, “inactive”.
The same measure for `CN=C(c1ccccc1)c1c(C)cccc1C`: “inactive”; for `O=C(Nc1cccc(Cl)c1)Nc1nnc(-c2ccccc2)o1`: 16.4 µM (active).
Consider `Cc1ccc(S(=O)(=O)/N=S(\C)C(C)C)cc1` (stereo not drawn), for which the Potency entry was “inactive”.
The same measure for `COC(=O)[C@@H]1CCCN1C(=O)c1cc(COc2cccc3cccnc23)on1`: “inactive”.
In the case of `O=C(NCc1ccccc1)C1CNCC(C(=O)NCc2ccccc2)C1` (stereo not drawn) it was “inactive”; in that of `CCc1ccc(NC(=O)c2cc(S(=O)(=O)N3CCCC(C)C3)cn2C)cc1` (stereo not drawn), “inactive”.
For `COc1ccc(C(=O)OCC(=O)c2ccc(C)c(S(=O)(=O)N3CCOCC3)c2)cc1OC`, the Potency was 11.6 µM (active).
In the case of `COc1ccccc1P(=O)(c1ccccc1)c1ccccc1NC(C)=O` (stereo not drawn) it was “inactive”.

The values above are taken from PubChem BioAssay AID686978 (National Center for Advancing Translational Sciences (NCATS), 2013).
